Data from PubChem BioAssay.
The source made the active and inactive calls.

Legend:
[1] = tested on: Plasmodium falciparum Sir2 (PF13_0152, Sir2A); test: Plasmodium falciparum Sir2A binding compounds – biochemical, small-molecule microarray, 635 nm fluorescence, primary screen (AID 1098); conditions: fluorescence 635 nm, higher = more signal;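 also: score merges spot fluorescence intensity with its signal-to-noise ratio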
[2] = probe aDKK1 binding to arrayed compounds – biochemical, biotinylated probe, 635/667 nm fluorescence, primary screen (AID 1099); conditions: small-molecule microarray, higher = more signal;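 also: score merges 667nm spot fluorescence with signal to noise across triplicate slides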
[3] = probe aCHRDL2 binding to arrayed compounds – biochemical, biotinylated probe, 635/667 nm fluorescence, primary screen (AID 1100); conditions: small-molecule microarray, higher = more signal
[4] = change in splice reporter luminescence, either direction, cell-based, HEK293, spliceosome inhibition project, primary screen (AID 1101); conditions: HEK293 splicing luciferase reporter, 24 h, higher = more signal, called active from +8 up or from −8 down;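 also: HEK293 cells carrying a splicing-competent luciferase reporter gene; test concentration not given here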
[5] = target: Fibroblast growth factor 10 (Homo sapiens) (UniProt O15520); test: compounds binding fibroblast growth factor 10 – biochemical, small-molecule microarray, 635 nm fluorescence, primary screen (AID 1102); conditions: FGF10 binding, fluorescence 635 nm, higher = more signal
[6] = tested on: glycogen synthase kinase-3 (GSK3A per assay name; protocol says GSK3B); test: compounds binding glycogen synthase kinase-3 – biochemical, small-molecule microarray, 635 nm fluorescence, GSK3A, primary screen (AID 1103); conditions: fluorescence 635 nm, higher = more signal; also: the record names both GSK3A and GSK3B
[7] = target: Epidermal growth factor receptor (Homo sapiens) (UniProt P00533); test: compounds binding epidermal growth factor receptor – biochemical, small-molecule microarray, 635 nm fluorescence, primary screen (AID 1104); conditions: EGFR binding, higher = more signal;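 also: score merges 667 nm emission intensity with spot signal to noise over triplicate slides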
[8] = target: Follistatin-related protein 3 (Homo sapiens) (UniProt O95633); test: compounds binding follistatin-related protein 3 – biochemical, small-molecule microarray, 635 nm fluorescence, primary screen (AID 1105); conditions: FSTL3 binding, higher = more signal;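 also: score merges emission near 667 nm and signal to noise per printed spot across three slides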
[9] = target: Dickkopf-related protein 1 (Homo sapiens) (UniProt O94907); test: small molecules binding DKK1 protein – biochemical, small-molecule microarray, 635 nm fluorescence scan, primary screen (AID 1106); conditions: higher = more signal;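 also: score merges emission near 667 nm with signal to noise over three replicate slides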
[10] = tested on: Inhibin beta A chain (activin A); test: small molecules binding activin A – biochemical, small-molecule microarray, 635 nm fluorescence scan, primary screen (AID 1107); conditions: INHBA, higher = more signal;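 also: mouse activin A protein probed at 4.33 µg/mL on printed slides; score merges bound-protein fluorescence near 667 nm with spot signal-to-noise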
[11] = tested on: Human papillomavirus type 1a protein E7 (residues 44-93); test: small molecules binding HPV E7 44-93 – biochemical, small-molecule microarray, residues 44-93, 635 nm fluorescence, primary screen (AID 1108); conditions: fluorescence 635 nm, higher = more signal;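 also: E7 fragment applied at 1 µg/mL in TBST for 1 h at 4 C; score combines spot fluorescence with its signal to noise ratio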
[12] = hepatitis C replication reporter changes, two-sided – Huh7 cells, luciferase reporter, HCV replication inhibitor project, primary screen (AID 1109); conditions: Huh7 HCV replicon luciferase reporter, 48 h; higher = more signal;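 also: huh7 hepatoma cells harbouring a luciferase neomycin HCV replicon reporter; luciferase luminescence as measure of HCV replicon replication; test concentration not given here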
[13] = target: Left-right determination factor 2 (Homo sapiens) (UniProt O00292); test: small molecules binding LEFTY2 protein – biochemical, small-molecule microarray, 635 nm fluorescence scan, primary screen (AID 1110); conditions: higher = more signal
[14] = target: Calmodulin-1 (Homo sapiens) (UniProt P0DP23); test: small molecules binding calmodulin-1 with EGTA – biochemical, small-molecule microarray, Cy5-labelled CALM1, profiling panel (AID 1111); conditions: Cy5-CALM1 binding fluorescence, higher = more signal;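 also: labelled calmodulin applied in Tris saline Tween buffer holding calcium plus EGTA and DTT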
[15] = target: Calmodulin-1 (Homo sapiens) (UniProt P0DP23); test: small molecules binding Ca-loaded calmodulin-1 – biochemical, small-molecule microarray, Cy5-labelled CALM1, plus calcium, artefact control for SMM control-protein annotation, profiling panel (AID 1112); conditions: Cy5-CALM1 binding fluorescence, higher = more signal;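 also: score merges spot fluorescence with signal to noise from triplicate slides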
[16] = probe aWnt5a binding to arrayed compounds – biochemical, biotinylated probe, 635/667 nm fluorescence, primary screen (AID 1113); conditions: small-molecule microarray, higher = more signal;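 also: score merges 667 nm fluorescence intensity with signal-to-noise per printed feature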
[17] = probe aShh binding to arrayed compounds – biochemical, biotinylated probe, 635/667 nm fluorescence, primary screen (AID 1114); conditions: small-molecule microarray, higher = more signal;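 also: probe is biotin-labelled aShh protein from a stem cell growth factor screen; measures binding of labelled protein to compounds printed on the slide; score merges feature fluorescence at 667 nm with signal-to-noise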
[18] = probe aNog binding to arrayed compounds – biochemical, biotinylated probe, 635/667 nm fluorescence, primary screen (AID 1115); conditions: small-molecule microarray, higher = more signal;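 also: probe is biotinylated aNog protein used at 0.15 µg/mL for 1 h at 4 C; z-score combines 667 nm fluorescence of each spot with its signal to noise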
[19] = target: Torsin-1A-interacting protein 1 (Homo sapiens) (UniProt Q5JTV8); test: compound microarray binding of lysate hLAP1 – cell lysate, small-molecule microarray, COS7 lysate, 635/667 nm fluorescence, primary screen (AID 1116); conditions: 635 nm fluorescence, higher = more signal
[20] = target: Alpha-bungarotoxin (Bungarus multicinctus) (UniProt P60615); test: compounds binding labelled alpha-BTX control protein – biochemical, small-molecule microarray, Alexa647 label, 635/667 nm fluorescence, artefact control for SMM control protein annotation, profiling panel (AID 1117); conditions: alpha-BTX-A647 binding fluorescence, higher = more signal
Chain of Alpha-bungarotoxin (Bungarus multicinctus) (P60615 whole entry, looked up): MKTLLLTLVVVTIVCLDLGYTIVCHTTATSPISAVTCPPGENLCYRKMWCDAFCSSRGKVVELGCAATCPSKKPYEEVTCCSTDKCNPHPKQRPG

Chain of Epidermal growth factor receptor (Homo sapiens) (P00533 whole entry, looked up): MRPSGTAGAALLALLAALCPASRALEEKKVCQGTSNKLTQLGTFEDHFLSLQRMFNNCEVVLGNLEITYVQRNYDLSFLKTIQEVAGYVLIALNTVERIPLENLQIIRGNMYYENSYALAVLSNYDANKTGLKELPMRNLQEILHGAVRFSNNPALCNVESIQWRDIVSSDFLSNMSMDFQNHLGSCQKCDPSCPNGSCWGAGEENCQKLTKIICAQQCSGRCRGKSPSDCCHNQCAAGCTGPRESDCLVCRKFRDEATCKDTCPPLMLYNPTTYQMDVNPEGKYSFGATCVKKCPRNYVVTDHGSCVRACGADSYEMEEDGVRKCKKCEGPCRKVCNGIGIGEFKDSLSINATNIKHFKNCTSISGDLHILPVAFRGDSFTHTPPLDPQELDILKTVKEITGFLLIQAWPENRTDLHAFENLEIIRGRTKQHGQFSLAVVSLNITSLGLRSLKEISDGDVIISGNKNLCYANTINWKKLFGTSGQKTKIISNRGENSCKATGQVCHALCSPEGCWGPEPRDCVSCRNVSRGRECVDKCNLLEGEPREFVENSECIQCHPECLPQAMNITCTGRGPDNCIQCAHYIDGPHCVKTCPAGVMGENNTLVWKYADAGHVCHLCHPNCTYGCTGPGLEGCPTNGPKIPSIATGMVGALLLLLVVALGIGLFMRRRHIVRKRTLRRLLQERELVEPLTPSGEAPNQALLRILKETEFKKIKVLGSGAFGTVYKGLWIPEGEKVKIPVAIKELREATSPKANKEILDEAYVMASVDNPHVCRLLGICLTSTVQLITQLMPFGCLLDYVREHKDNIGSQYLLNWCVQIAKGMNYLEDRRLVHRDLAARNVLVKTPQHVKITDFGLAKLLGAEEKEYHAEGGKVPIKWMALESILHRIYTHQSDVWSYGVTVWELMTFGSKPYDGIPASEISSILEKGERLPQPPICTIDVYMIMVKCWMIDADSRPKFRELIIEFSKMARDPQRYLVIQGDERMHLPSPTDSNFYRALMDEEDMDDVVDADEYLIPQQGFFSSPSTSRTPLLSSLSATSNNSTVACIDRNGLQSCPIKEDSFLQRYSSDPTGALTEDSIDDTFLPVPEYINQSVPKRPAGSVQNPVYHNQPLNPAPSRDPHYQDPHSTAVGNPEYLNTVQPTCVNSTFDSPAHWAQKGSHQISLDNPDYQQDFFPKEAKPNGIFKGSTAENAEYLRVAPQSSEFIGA
Chain of Torsin-1A-interacting protein 1 (Homo sapiens) (Q5JTV8 whole entry, looked up): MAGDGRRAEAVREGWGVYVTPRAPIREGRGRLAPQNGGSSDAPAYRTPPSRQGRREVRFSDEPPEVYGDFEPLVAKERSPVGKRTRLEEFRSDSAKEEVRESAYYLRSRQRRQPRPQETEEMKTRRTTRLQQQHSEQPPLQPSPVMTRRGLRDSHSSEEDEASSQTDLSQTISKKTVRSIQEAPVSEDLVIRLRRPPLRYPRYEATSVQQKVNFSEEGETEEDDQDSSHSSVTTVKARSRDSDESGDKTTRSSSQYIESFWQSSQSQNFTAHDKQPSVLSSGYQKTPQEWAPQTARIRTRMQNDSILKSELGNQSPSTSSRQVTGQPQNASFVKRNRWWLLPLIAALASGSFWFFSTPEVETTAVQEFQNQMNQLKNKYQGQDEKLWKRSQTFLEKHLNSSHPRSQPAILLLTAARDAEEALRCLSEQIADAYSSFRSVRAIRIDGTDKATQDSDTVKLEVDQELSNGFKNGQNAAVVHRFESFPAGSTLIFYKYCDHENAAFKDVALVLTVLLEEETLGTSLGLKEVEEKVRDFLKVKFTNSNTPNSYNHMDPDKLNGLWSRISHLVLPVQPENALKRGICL
Chain of Follistatin-related protein 3 (Homo sapiens) (O95633 whole entry, looked up): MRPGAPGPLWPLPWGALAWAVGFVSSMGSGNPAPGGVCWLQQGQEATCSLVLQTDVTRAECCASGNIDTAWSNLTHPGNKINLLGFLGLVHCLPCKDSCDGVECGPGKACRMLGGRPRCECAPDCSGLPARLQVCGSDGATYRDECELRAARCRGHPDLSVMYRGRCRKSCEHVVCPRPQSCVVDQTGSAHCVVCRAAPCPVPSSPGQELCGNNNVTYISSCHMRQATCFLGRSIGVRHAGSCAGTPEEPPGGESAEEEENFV
Chain of Fibroblast growth factor 10 (Homo sapiens) (O15520 whole entry, looked up): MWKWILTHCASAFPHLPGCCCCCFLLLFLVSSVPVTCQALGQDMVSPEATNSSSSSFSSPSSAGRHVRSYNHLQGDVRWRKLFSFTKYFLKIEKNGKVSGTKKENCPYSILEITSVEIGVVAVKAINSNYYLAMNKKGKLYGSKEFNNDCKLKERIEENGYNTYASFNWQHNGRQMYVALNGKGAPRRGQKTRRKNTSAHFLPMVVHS
Chain of Dickkopf-related protein 1 (Homo sapiens) (O94907 whole entry, looked up): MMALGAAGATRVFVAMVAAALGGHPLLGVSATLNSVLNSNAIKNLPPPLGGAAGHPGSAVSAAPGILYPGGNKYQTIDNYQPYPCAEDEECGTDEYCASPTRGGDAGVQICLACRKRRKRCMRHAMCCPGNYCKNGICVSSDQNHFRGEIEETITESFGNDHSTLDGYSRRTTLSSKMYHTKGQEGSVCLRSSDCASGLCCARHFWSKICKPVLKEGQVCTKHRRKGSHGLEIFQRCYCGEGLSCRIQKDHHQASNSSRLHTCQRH
Chain of Left-right determination factor 2 (Homo sapiens) (O00292 whole entry, looked up): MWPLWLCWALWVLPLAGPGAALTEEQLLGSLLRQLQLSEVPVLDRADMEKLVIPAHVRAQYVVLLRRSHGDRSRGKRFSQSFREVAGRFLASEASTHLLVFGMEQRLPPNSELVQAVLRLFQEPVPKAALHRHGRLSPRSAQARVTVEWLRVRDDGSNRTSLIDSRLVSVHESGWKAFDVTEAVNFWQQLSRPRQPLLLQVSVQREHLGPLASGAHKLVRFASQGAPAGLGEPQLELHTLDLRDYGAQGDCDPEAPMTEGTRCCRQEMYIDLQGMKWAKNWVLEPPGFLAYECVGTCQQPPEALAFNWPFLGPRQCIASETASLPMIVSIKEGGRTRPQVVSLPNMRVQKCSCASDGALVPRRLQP

Structure (SMILES)	composite z-score [1]	composite z-score [2]	composite z-score [3]	z-score [4]	composite z-score [5]	composite z-score [6]	composite z-score [7]	composite z-score [8]	composite z-score [9]	composite z-score [10]	composite z-score [11]	z-score [12]	composite z-score [13]	composite z-score [14]	composite z-score [15]	composite z-score [16]	composite z-score [17]	composite z-score [18]	composite z-score [19]	composite z-score [20]
C=C(CCCC)/C(=C/C[C@@H](OC(=O)c1ccncc1)c1cccc(OCCO)c1)c1cc(C(=O)OC)ccc1OC	0.953	-0.0661	0.273	0.151 (inactive)	0.74	0.764	0.53	0.933	0.438	0.482	-0.414	-2.29	0.725	0.652	-0.732	-0.143	-0.138	-0.452	0.344	1.21
COc1ccc([Si](C)(C)[C@@H]2[C@@H](CCO)O[C@]3(C(=O)N(Cc4ccccc4)c4ccccc43)[C@H]2C)cc1	0.183	-0.18	-0.455	-0.535 (inactive)	0.633	0.16	0.187	0.174	0.104	-0.0249	0.566	-1.84	0.224	0.398	0.49	-0.148	-0.217	0.202	0.526	0.124
CCCNC(=O)[C@@H]1c2ccccc2C(=O)N(Cc2cc(F)cc(C(F)(F)F)c2)[C@H]1c1ccc(CO)cc1	1.54	0.792	0.853	-1.26 (inactive)	0.926	1.29	0.497	1.35	0.677	1.05	0.0588	-0.901	0.498	1.04	-0.263	0.0079	0.188	-0.154	1.44	1.21
O=C(NCc1ccccc1)[C@@]1(CCS(=O)(=O)c2ccccc2)COC(c2ccc(OCCCO)cc2)=N1	1.41	0.933	1.47	-0.969 (inactive)	0.748	1.08	-0.166	0.23	-0.594	0.807	0.623	-1.71	-0.0893	2.16	1.11	0.111	0.504	1.85	1.95	3.73
CC(=O)NCCCC[C@@H]1NC(=O)[C@H]2C[C@@H](C(=O)NCCCCCCN(C)C)[C@@H](c3ccc(O)cc3)N2C1=O	1.04	-0.124	0.0091	-0.808 (inactive)	0.815	1.35	0.851	1.55	1.14	0.775	0.19	1.87	0.851	-0.382	-1.53	-0.154	0.23	0.512	1.85	2.01
O=[N+]([O-])c1ccc(C[n+]2ccc3ccc(O)cc3c2)o1	0.595	0.174	-0.144	-0.0287 (inactive)	0.297	0.314	0.219	0.42	0.0242	0.618	-0.0611	-0.95	-0.0338	1.01	0.287	-0.0435	0.673	-0.206	-0.314	2.53
C[C@@H]1CC[C@H]2C(=O)N3[C@@H](CC[C@@H](C)[C@@H]3c3cccc(N4CCOCC4)c3)C(=O)N2[C@H]1c1cccc(Br)c1	1.1	0.113	0.26	0.0479 (inactive)	0.695	0.989	0.31	0.53	0.327	0.6	0.396	-1.97	0.458	0.361	-0.0482	-0.0357	-0.138	0.0205	0.868	1.6
COc1cc(Cc2cc3c(c(CCc4ccccc4)n2)[Si](C(C)C)(C(C)C)OC3)cc(OC)c1OC	-0.132	-0.106	-0.471	-0.212 (inactive)	0.367	-0.034	0.0831	0.499	0.164	0.679	-0.0207	-2.14	0.131	-0.358	-0.182	-0.156	0.0796	-0.158	-0.214	-0.044
CC(=O)NCCCC[C@@H]1NC(=O)[C@@H]2C[C@H](C(=O)NCCCCCNC(=O)CS)[C@H](c3ccc(O)cc3)N2C1=O	1.45	-0.384	0.292	-1.88 (inactive)	-0.282	-0.631	-0.817	-0.781	0.527	0.247	0.364	1.22	-0.293	-0.592	0.503	-0.221	0.0284	-0.0315	0.0502	-0.46
C=C(C(=O)CC[C@H](OC(=O)c1ccccc1-c1ccccc1C(=O)O)c1ccc(CO)o1)C(C)C	0.75	-0.209	-0.558	-0.107 (inactive)	1.45	0.914	-0.0997	0.858	0.568	0.664	1.24	-1.3	0.408	0.506	-0.698	0.0214	-0.276	0.265	0.875	0.905
C=C[C@H](OC)[C@@H](OC(=O)Nc1ccc(SC)cc1)c1ccc(OC)c(O)c1	0.0729	-0.276	0.241	-1.84 (inactive)	-0.337	-0.392	-0.915	-1.4	-0.559	-0.778	0.318	0.899	-0.784	-0.414	0.319	-0.176	-0.0626	-0.15	0.324	-0.508
